Results filed as inconclusive are left out. Activity calls are given as the source filed them. The calls were made as follows, unless noted: active = hit-call score of the fitted dose curve at least 0.9, where 1 is the maximum; inactive = score below 0.9.
What was measured:
[1] = molecular target: Nuclear respiratory factor 1 (Homo sapiens) (UniProt Q16656); assay: ATG_NRF1_CIS: Attagene CIS-FACTORIAL HepG2 Assay for human Nuclear Respiratory Factor 1 (NRF1) Orphan Gene (AID 2282987); details: HepG2 NRF1 cis-element reporter, Attagene multiplex; actives raise or lower the signal
Nuclear respiratory factor 1 (Homo sapiens), sequence (Q16656 whole entry, looked up, the tested form may be a part): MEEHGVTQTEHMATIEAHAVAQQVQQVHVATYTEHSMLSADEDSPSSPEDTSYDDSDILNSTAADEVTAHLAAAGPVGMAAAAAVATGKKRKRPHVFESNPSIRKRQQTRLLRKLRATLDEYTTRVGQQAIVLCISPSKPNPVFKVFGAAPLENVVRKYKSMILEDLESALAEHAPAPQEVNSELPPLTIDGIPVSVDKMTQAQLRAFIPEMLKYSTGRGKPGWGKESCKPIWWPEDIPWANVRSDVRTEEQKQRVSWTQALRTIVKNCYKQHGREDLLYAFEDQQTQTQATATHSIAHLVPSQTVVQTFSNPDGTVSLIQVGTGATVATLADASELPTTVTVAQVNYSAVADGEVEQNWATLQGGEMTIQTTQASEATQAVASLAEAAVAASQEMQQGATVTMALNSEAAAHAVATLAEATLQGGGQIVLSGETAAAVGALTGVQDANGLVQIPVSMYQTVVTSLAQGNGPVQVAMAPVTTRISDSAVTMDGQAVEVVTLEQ
Summary of the method: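 Cells (HepG2, transient MRTU transfection) are exposed to compound for 24 h, then RNA isolated and reporter mRNA amplified and fluorescently labelled. Fragments are separated by capillary electrophoresis; signal change is fitted bidirectionally relative to DMSO.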

[2] = ATG_NFI_CIS: Attagene CIS-FACTORIAL HepG2 Assay for human Nuclear Factor I (NFI) (AID 2282989); details: HepG2 cis-regulatory reporter, NFI response element transcription; actives raise or lower the signal
Summary of the method: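 Transient MRTU transfection of HepG2 → 24 h chemical dosing → total RNA, oligo(dT) RT → PCR, 6-FAM primer extension, HpaI cut → capillary electrophoresis. Endpoint fitted bidirectionally relative to DMSO.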

[3] = molecular target: Myc proto-oncogene protein (Homo sapiens) (UniProt P01106); assay: ATG_Myc_CIS: Attagene CIS-FACTORIAL HepG2 Assay for human Myelocytomatosis (Myc) Proto-Oncogene Transcription Factor (AID 2282990); details: HepG2, Attagene cis-reporter transcription factor activity; actives raise or lower the signal
Myc proto-oncogene protein (Homo sapiens), sequence (P01106 whole entry, looked up, the tested form may be a part): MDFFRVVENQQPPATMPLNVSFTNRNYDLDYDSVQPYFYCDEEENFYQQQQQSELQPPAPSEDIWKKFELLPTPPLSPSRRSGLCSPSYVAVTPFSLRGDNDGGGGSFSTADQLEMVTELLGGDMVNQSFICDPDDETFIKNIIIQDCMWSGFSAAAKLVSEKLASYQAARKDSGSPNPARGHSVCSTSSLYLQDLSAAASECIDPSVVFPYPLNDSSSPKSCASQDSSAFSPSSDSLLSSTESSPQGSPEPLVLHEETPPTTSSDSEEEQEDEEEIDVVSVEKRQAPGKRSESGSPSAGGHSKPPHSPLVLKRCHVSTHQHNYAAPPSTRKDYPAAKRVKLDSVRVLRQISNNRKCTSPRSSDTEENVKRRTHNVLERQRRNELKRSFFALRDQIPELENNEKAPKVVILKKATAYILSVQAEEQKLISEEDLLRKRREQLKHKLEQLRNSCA
Summary of the method: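 Fluorescence intensity of reporter-specific cDNA fragments, separated by capillary electrophoresis, gives the signal. Transfected HepG2 cells carrying cis-promoter reporter constructs are incubated with compound for 24 h; DMSO serves as baseline.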

[4] = ATG_NRF2_ARE_CIS: Attagene CIS-FACTORIAL HepG2 Assay for human Nuclear Factor Erythroid 2 Related Factor 2 (NFR2) response to Antioxidant Response Elements (ARE) (AID 2282992); details: HepG2 Attagene ARE/NRF2 reporter, transcription factor activity; actives raise or lower the signal;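 as to AC50: reporter mRNA level measured by RT-PCR and capillary electrophoresis fluorescence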
Summary of the method: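 Fluorescence intensity of reporter-specific cDNA fragments, separated by capillary electrophoresis, reflects mRNA induction in transfected HepG2 cells at 24 h. Activity is fitted bidirectionally, DMSO serving as baseline.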

[5] = ATG_Oct_MLP_CIS: Attagene CIS-FACTORIAL HepG2 Assay for human Octamer-Binding Transcription Factor (Oct) (AID 2282993); details: HepG2 Attagene cis-factorial Oct reporter, mRNA; actives raise or lower the signal
Summary of the method: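 Transient MRTU transfection of HepG2 → 24 h compound treatment → RNA isolation, reverse transcription, PCR → 6-FAM primer extension, HpaI digest → capillary electrophoresis. Activity fitted both directions against DMSO.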

[6] = BSK_3C_TissueFactor: BioMAP Diversity Plus: 3C Assay for Tissue Factor Biomarker Activity (AID 2282997); details: BioMAP 3C HUVEC, tissue factor biomarker readout; actives raise or lower the signal
Summary of the method: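 Cells used were primary human umbilical vein endothelial cells. They were dosed with chemical, and after 24 h Tissue Factor was quantified by ELISA. Curves were fitted bidirectionally with DMSO as baseline.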

[7] = BSK_3C_uPAR: BioMAP Diversity Plus: 3C Assay for Urokinase-type plasminogen activator receptor (uPAR) Biomarker Activity (AID 2282998); details: BioMAP 3C HUVEC, uPAR biomarker ELISA; actives raise or lower the signal
Summary of the method: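 ELISA readout of uPAR on human vascular endothelium (umbilical vein primary cells), taken 24 h after chemical dosing. Increases and decreases are both fitted relative to DMSO vehicle.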

[8] = BSK_3C_VCAM1: BioMAP Diversity Plus: 3C Assay for Vascular cell adhesion molecule 1 (VCAM1) Biomarker Activity (AID 2282999); details: BioMAP 3C HUVEC, VCAM1 ELISA, cytokine-stimulated; actives raise or lower the signal
Summary of the method: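 HUVEC primary cells, 24 h compound exposure; VCAM-1 by ELISA; gain/loss of signal fitted bidirectionally vs DMSO baseline.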

[9] = molecular target: human Peroxisome Proliferator-activated Receptor alpha (PPARa), PPARA (gene 5465) (UniProt Q07869); assay: ATG_PPARa_TRANS: Attagene TRANS-FACTORIAL HepG2 Assay for human Peroxisome Proliferator-activated Receptor alpha (PPARa) (AID 2283001; active = hit-call score of the fitted dose curve at least 0.9, where 1 is the maximum)
human Peroxisome Proliferator-activated Receptor alpha (PPARa), PPARA (gene 5465), sequence (Q07869 whole entry, looked up, the tested form may be a part): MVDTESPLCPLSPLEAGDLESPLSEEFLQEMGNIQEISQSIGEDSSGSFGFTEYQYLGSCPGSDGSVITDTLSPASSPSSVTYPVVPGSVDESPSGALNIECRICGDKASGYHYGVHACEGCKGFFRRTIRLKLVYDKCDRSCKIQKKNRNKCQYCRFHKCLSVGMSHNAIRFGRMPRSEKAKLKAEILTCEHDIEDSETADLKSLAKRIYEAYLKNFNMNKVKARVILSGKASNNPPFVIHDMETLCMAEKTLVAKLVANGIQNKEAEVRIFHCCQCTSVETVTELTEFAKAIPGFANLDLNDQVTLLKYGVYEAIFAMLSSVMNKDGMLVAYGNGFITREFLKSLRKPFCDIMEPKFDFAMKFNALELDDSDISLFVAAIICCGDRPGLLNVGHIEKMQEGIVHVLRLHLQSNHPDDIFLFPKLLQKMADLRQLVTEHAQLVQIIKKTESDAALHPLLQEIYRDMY
Summary of the method: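 Transient HepG2 transfection, GAL4-UAS reporters, NR-Gal4 chimeras; 24 h compound exposure. Readout: reporter transcripts by RT-PCR, 6-FAM primer extension, HpaI digest, capillary electrophoresis. Positive direction vs DMSO baseline.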

[10] = molecular target: human Peroxisome Proliferator-activated Receptor delta (PPARd), PPARD (gene 5467) (UniProt Q03181); assay: ATG_PPARd_TRANS: Attagene TRANS-FACTORIAL HepG2 Assay for human Peroxisome Proliferator-activated Receptor delta (PPARd) (AID 2283002; active = hit-call score of the fitted dose curve at least 0.9, where 1 is the maximum)
human Peroxisome Proliferator-activated Receptor delta (PPARd), PPARD (gene 5467), sequence (Q03181 whole entry, looked up, the tested form may be a part): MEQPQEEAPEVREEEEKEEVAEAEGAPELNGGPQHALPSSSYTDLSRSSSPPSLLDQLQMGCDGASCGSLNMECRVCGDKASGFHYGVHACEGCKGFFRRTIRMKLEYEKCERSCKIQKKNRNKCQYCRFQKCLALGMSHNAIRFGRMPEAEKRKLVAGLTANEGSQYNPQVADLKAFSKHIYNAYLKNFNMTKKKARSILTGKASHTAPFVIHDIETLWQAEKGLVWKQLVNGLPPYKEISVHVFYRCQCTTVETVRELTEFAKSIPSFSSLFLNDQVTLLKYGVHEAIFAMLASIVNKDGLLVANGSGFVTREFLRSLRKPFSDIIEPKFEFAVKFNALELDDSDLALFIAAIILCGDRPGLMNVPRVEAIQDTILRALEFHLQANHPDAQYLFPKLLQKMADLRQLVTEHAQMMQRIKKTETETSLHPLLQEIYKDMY
Summary of the method: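 Fluorescence from capillary electrophoresis of labelled RT-PCR reporter fragments gives the signal; DMSO sets baseline. Cells: HepG2 transiently carrying GAL4-UAS reporter units plus chimeric nuclear receptor-Gal4 proteins, exposed to chemicals for 24 h.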

[11] = read-out: Intercellular Adhesion Molecule 1 (ICAM1), ICAM1 (gene 3383); assay: BSK_3C_ICAM1: BioMAP Diversity Plus: 3C Assay for Intercellular Adhesion Molecule 1 (ICAM1) Biomarker Activity (AID 2283003); details: primary human endothelial cells (HUVEC); actives raise or lower the signal
Summary of the method: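 ELISA read-out of ICAM-1; HUVEC (primary human), 3C system, 24 h post-dosing; bidirectional fit vs DMSO baseline.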

[12] = BSK_3C_Proliferation: Cell Proliferation Assessment in the BioMAP Diversity Plus: 3C Assay (AID 2283006); details: primary human endothelial cells (HUVEC);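 as to AC50: potency may reflect either rise or fall in cell number versus DMSO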
Summary of the method: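 HUVEC, sub-confluent; 48 h chemical exposure; 10% TCA fix, 0.1% SRB stain, A560 total protein. Gain or loss of signal fitted both directions vs DMSO control.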

[13] = molecular target: Peroxisome proliferator-activated receptor gamma (Homo sapiens) (UniProt P37231); assay: ATG_PPARg_TRANS: Attagene TRANS-FACTORIAL HepG2 Assay for human Peroxisome Proliferator-activated Receptor-gamma (PPARg) (AID 2283007; active = hit-call score of the fitted dose curve at least 0.9, where 1 is the maximum)
Peroxisome proliferator-activated receptor gamma (Homo sapiens), sequence (P37231 whole entry, looked up, the tested form may be a part): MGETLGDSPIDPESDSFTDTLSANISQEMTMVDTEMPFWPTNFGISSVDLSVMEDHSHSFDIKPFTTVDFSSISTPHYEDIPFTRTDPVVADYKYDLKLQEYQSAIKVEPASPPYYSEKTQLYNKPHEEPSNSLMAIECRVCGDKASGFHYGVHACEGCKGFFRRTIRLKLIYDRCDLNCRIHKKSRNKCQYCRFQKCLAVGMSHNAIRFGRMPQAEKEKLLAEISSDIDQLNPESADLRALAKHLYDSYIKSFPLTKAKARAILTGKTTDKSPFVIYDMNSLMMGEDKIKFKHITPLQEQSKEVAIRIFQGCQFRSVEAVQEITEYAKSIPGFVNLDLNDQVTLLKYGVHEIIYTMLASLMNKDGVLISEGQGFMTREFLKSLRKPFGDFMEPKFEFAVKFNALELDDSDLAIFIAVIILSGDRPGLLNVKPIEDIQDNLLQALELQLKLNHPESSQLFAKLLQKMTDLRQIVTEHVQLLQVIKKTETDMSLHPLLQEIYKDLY
Summary of the method: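 Gain-of-signal endpoint relative to DMSO, derived from reporter mRNA levels quantified by RT-PCR and capillary electrophoresis. Cells were HepG2 transiently expressing a chimeric NR-Gal4 construct with GAL4-UAS reporters, exposed to chemicals for 24 h.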

[14] = molecular target: Nuclear receptor subfamily 1 group I member 2 (Homo sapiens) (UniProt O75469); assay: ATG_PXR_TRANS: Attagene TRANS-FACTORIAL HepG2 Assay for human Pregnane X Receptor (PXR) (AID 2283008; active = hit-call score of the fitted dose curve at least 0.9, where 1 is the maximum)
Nuclear receptor subfamily 1 group I member 2 (Homo sapiens), sequence (O75469 whole entry, looked up, the tested form may be a part): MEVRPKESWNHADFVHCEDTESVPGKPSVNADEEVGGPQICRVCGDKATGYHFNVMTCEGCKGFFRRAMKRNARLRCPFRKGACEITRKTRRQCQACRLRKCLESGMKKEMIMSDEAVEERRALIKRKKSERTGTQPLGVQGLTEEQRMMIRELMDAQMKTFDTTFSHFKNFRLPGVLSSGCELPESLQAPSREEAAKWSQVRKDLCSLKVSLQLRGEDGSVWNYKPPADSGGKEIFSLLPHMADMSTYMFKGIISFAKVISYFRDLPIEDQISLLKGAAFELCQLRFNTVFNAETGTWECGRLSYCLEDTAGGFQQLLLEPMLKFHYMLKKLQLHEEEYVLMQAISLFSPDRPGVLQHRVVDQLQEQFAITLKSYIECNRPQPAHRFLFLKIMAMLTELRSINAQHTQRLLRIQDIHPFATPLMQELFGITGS
Summary of the method: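 Transient HepG2 transfectants carrying multiplexed reporter transcription units; PXR activity read through a Gal4 chimera. 24 h exposure. RT-PCR/CE fluorescence; upward curve fit referenced to DMSO.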

[15] = molecular target: human Retinoic Acid Receptor gamma (RARg), RARG (gene 5916) (UniProt P13631); assay: ATG_RARg_TRANS: Attagene TRANS-FACTORIAL HepG2 Assay for human Retinoic Acid Receptor gamma (RARg) (AID 2283009; active = hit-call score of the fitted dose curve at least 0.9, where 1 is the maximum)
human Retinoic Acid Receptor gamma (RARg), RARG (gene 5916), sequence (P13631 whole entry, looked up, the tested form may be a part): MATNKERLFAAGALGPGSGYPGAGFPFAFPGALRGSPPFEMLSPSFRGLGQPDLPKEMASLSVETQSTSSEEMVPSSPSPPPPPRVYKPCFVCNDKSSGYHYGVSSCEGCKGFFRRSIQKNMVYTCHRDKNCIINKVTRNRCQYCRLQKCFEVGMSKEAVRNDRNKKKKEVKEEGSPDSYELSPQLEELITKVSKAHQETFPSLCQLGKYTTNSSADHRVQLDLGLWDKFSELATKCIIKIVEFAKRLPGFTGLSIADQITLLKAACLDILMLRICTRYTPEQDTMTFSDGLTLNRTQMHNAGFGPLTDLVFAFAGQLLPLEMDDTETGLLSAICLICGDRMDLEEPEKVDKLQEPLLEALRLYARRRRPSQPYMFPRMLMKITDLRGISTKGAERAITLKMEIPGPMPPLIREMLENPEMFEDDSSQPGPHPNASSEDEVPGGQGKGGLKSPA
Summary of the method: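 Readout: reporter transcript levels via RT-PCR, 6-FAM primer-extension labelling, HpaI digestion and capillary electrophoresis. Cells: HepG2 carrying transfected RARg-GAL4 chimera plus UAS reporter set. Dosing 24 h; DMSO negative control.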

[16] = molecular target: human RAR-related Orphan Receptor beta (RORb), RORB (gene 6096) (UniProt Q92753); assay: ATG_RORb_TRANS: Attagene TRANS-FACTORIAL HepG2 Assay for human RAR-related Orphan Receptor beta (RORb) (AID 2283010; active = hit-call score of the fitted dose curve at least 0.9, where 1 is the maximum)
human RAR-related Orphan Receptor beta (RORb), RORB (gene 6096), sequence (Q92753 whole entry, looked up, the tested form may be a part): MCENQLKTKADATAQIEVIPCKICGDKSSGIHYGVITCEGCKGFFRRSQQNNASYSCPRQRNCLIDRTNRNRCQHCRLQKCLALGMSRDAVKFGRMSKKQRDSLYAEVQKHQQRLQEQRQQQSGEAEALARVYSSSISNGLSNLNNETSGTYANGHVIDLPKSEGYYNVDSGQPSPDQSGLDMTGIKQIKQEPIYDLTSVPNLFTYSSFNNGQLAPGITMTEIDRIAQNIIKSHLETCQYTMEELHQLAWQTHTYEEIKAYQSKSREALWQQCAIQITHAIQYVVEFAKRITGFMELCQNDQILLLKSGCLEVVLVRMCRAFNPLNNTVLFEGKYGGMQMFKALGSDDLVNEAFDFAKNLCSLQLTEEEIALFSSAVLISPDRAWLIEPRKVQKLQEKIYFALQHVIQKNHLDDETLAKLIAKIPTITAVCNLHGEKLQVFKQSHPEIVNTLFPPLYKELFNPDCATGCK
Summary of the method: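 HepG2, transient MRTU transfection (GAL4-UAS reporters, exogenous NR-Gal4 chimeras); 24 h compound exposure; total RNA → RT-PCR → 6-FAM primer extension → HpaI digest → CE fluorescence. Positive direction vs DMSO baseline.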

[17] = BSK_4H_Eotaxin3: BioMAP Diversity Plus: 4H Assay for Eotaxin 3 Biomarker Activity (AID 2283000); details: primary human endothelial cells (HUVEC); actives raise or lower the signal
Summary of the method: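 Endothelial primary cells (human umbilical vein) exposed to compound for 24 h. ELISA detection of Eotaxin-3.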

[18] = molecular target: Retinoic acid receptor alpha (Homo sapiens) (UniProt P10276); assay: ATG_RARa_TRANS: Attagene TRANS-FACTORIAL HepG2 Assay for human Retinoic Acid Receptor alpha (RARa) (AID 2283005; active = hit-call score of the fitted dose curve at least 0.9, where 1 is the maximum;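 as to AC50: potency for increased reporter signal meaning RARa activation over DMSO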)
Retinoic acid receptor alpha (Homo sapiens), sequence (P10276 whole entry, looked up, the tested form may be a part): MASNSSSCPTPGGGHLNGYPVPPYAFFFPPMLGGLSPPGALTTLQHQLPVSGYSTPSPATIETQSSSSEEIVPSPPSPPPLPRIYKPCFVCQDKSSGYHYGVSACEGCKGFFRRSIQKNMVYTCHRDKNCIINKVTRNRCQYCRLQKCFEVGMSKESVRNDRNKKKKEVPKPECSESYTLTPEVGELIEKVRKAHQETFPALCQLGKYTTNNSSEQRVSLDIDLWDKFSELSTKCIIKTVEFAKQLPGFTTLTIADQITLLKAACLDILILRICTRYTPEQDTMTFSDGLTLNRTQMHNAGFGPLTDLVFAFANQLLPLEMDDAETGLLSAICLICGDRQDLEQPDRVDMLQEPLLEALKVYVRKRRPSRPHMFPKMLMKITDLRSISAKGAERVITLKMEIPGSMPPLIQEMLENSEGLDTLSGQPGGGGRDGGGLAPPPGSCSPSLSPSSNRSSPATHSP
Summary of the method: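 HepG2 transiently transfected with multiplex GAL4-UAS reporter units including a human RARa–GAL4 chimera; 24 h compound exposure. Reporter mRNA quantified by RT-PCR, 6-FAM labeling and capillary electrophoresis; gain of signal versus DMSO.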

[19] = ATG_NF_kB_CIS: Attagene CIS-FACTORIAL HepG2 Assay for human Nuclear Factor Kappa B (NF-kB) (AID 2282991); details: HepG2 Attagene cis-factorial NF-kB reporter mRNA; actives raise or lower the signal
Summary of the method: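 Measures mRNA induction of an NF-kB-responsive cis-element reporter in HepG2 cells transfected with multiple reporter units, sampled 24 h post-dosing; quantified by fluorescence after RT-PCR and capillary electrophoresis, fitted for activation or inhibition against DMSO.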

[20] = molecular target: Cellular tumor antigen p53 (Homo sapiens) (UniProt P04637); assay: ATG_p53_CIS: Attagene CIS-FACTORIAL HepG2 Assay for human p53 Transcription Factor (AID 2282994); details: HepG2 p53 cis-element reporter, Attagene mRNA; actives raise or lower the signal
Cellular tumor antigen p53 (Homo sapiens), sequence (P04637 whole entry, looked up): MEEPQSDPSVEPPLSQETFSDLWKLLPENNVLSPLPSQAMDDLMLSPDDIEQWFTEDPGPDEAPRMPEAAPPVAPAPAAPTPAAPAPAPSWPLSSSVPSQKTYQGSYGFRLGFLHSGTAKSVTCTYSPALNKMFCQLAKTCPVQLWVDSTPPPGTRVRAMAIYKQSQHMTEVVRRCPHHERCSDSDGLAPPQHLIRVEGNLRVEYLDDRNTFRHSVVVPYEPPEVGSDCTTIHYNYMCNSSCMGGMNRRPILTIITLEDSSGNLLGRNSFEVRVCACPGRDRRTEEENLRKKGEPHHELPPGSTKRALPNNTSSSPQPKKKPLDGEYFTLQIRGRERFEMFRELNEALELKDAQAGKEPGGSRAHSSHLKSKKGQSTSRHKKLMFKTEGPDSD
Summary of the method: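 Transiently transfected HepG2 (multiple cis reporter transcription units); exposure 24 h; reporter RNA via RT-PCR, 6-FAM extension, 2 h HpaI digest at 37 C, CE detection; DMSO baseline.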

Measured: AC50

Cc1nc(N(C)C)nc(OC(=O)N(C)C)c1C
inactive: [1] | [2] | [3] | [4] | [5] | [6] | [7] | [8] | [9] | [10] | [11] | [12] | [13] | [14] | [15] | [16]

COCc1cnc(C2=NC(C)(C(C)C)C(=O)N2)c(C(=O)O)c1 (centres undefined)
inactive: [1] | [2] | [3] | [4] | [5] | [6] | [7] | [8] | [17] | [9] | [11] | [18] | [12] | [13] | [14] | [15] | [16]

O=C(Nc1ccccc1-c1ccc(Cl)cc1)c1cccnc1Cl
active: [4] 8770 nM | [5] 7.03 µM | [13] 10.9 µM
inactive: [1] | [2] | [3] | [19] | [20] | [6] | [7] | [8] | [17] | [10] | [11] | [12] | [14] | [16]

CC1(C)C(C(=O)OC(C#N)c2cccc(Oc3ccccc3)c2)C1(C)C (centres undefined)
active: [4] 913 nM | [18] 13.7 µM | [12] 7.92 µM | [13] 16.9 µM | [14] 9.21 µM
inactive: [1] | [2] | [3] | [19] | [5] | [20] | [6] | [7] | [8] | [10] | [11] | [15]

CC1(C)CON(Cc2ccccc2Cl)C1=O
inactive: [1] | [2] | [3] | [19] | [5] | [20] | [6] | [7] | [8] | [9] | [10] | [11] | [18] | [12] | [13] | [14] | [15] | [16]
active: [4] 44100 nM

CCCCOCN(C(=O)CCl)c1c(CC)cccc1CC
inactive: [1] | [2] | [3] | [19] | [5] | [20] | [9] | [14] | [16]
active: [4] 547 nM | [6] 16 µM | [7] 31.2 µM | [8] 27.4 µM | [17] 36.1 µM | [11] 32.2 µM | [12] 28.2 µM | [13] 1.38 µM

CCN(CC)C(=O)C(C)Oc1cccc2ccccc12 (centres undefined)
inactive: [1] | [2] | [3] | [20] | [6] | [7] | [8] | [10] | [11] | [16]
active: [4] 485 nM | [5] 4.2 µM | [17] 10.8 µM | [12] 6.69 µM | [13] 50 µM | [14] 0.503 µM
